# Measurements: PubChem BioAssay AID1159580 (chemical genetic matrix, 2015)
# Where “and” joins values, the source holds several entries; their conditions need not be identical. Identical values can stand only once. The whole screen tested about 5,500 compounds, of which about 2,000 (36%) were called active. Inconclusive results (about 18%) are left out. The list shows a part of the results. Values without a mark were called inactive. Cut-off read from the data, not from the text of the source: active = normalized growth mostly below about 0.91 (no sharp cut-off); inconclusive = no clear call, values can overlap the other calls; inactive = mostly above about 0.92.
# Assay: chemical genetic growth profiling, strain panel (AID 1159580);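 note: tested at 20 µM; growth read once vehicle control cultures reached saturation at 30 °C; 1 = growth at the plate median or of vehicle wells; lower values mean less growth of the strain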
# Settings: S. cerevisiae deletion strains, growth OD
smiles,measurement,setting,value
CNCCC=C1c2ccccc2CCc2ccccc21,normalized growth,"locus YAL013W, strain DEP1, stronger effect = lower value",1.01
same,normalized growth,"locus YAL021C, strain ccr4, stronger effect = lower value",0.919
same,normalized growth,"locus YAL026C, strain drs2, stronger effect = lower value",0.854 (active)
same,normalized growth,"locus YAL030W, strain snc1, stronger effect = lower value",0.975
same,normalized growth,"locus YAL040C, strain CLN3, stronger effect = lower value",1.01
same,normalized growth,"locus YBL061C, strain skt5, stronger effect = lower value",0.983
same,normalized growth,"locus YBR009C, strain hhf1, stronger effect = lower value",0.989
same,normalized growth,"locus YBR021W, strain FUR4, stronger effect = lower value",1.02
same,normalized growth,"locus YBR023C, strain chs3, stronger effect = lower value",0.956
same,normalized growth,"locus YBR171W, strain sec66, stronger effect = lower value",0.952
same,normalized growth,"locus YBR229C, strain ROT2, stronger effect = lower value",1.01
same,normalized growth,"locus YBR231C, strain swc5, stronger effect = lower value",0.996
same,normalized growth,"locus YBR279W, strain paf1, stronger effect = lower value",0.971
same,normalized growth,"locus YCL011C, strain gbp2, stronger effect = lower value",0.965
same,normalized growth,"locus YCL016C, strain dcc1, stronger effect = lower value",0.946
same,normalized growth,"locus YCL029C, strain bik1, stronger effect = lower value",1.04
same,normalized growth,"locus YCL061C, strain MRC1 (second series), stronger effect = lower value",0.998
same,normalized growth,"locus YCL061C, strain MRC1, stronger effect = lower value",0.981
same,normalized growth,"locus YCL069W, strain vba3, stronger effect = lower value",0.976
same,normalized growth,"locus YCR088W, strain abp1, stronger effect = lower value",0.978
same,normalized growth,"locus YDL005C, strain med2, stronger effect = lower value",0.955
same,normalized growth,"locus YDL035C, strain GPR1, stronger effect = lower value",1
same,normalized growth,"locus YDL040C, strain nat1, stronger effect = lower value",0.974
same,normalized growth,"locus YDL074C, strain BRE1, stronger effect = lower value",1.03
same,normalized growth,"locus YDL101C, strain DUN1, stronger effect = lower value",1.02
same,normalized growth,"locus YDL134C, strain PPH21, stronger effect = lower value",1.01
same,normalized growth,"locus YDL185W, strain tfp1, stronger effect = lower value",1.02
same,normalized growth,"locus YDL192W, strain arf1, stronger effect = lower value",1.02
same,normalized growth,"locus YDR001C, strain nth1, stronger effect = lower value",0.986
same,normalized growth,"locus YDR069C, strain doa4, stronger effect = lower value",0.929
same,normalized growth,"locus YDR101C, strain arx1, stronger effect = lower value",1.03
same,normalized growth,"locus YDR137W, strain rgp1, stronger effect = lower value",1.1
same,normalized growth,"locus YDR150W, strain NUM1, stronger effect = lower value",1.01 and 1
same,normalized growth,"locus YDR159W, strain sac3, stronger effect = lower value",0.955
same,normalized growth,"locus YDR162C, strain NBP2, stronger effect = lower value",1
same,normalized growth,"locus YDR195W, strain ref2",1
same,normalized growth,"locus YDR297W, strain sur2, stronger effect = lower value",0.99
same,normalized growth,"locus YDR318W, strain mcm21, stronger effect = lower value",1.03
same,normalized growth,"locus YDR334W, strain swr1, stronger effect = lower value",0.957
same,normalized growth,"locus YDR335W, strain msn5, stronger effect = lower value",0.963
same,normalized growth,"locus YDR363W, strain ESC2, stronger effect = lower value",0.951
same,normalized growth,"locus YDR388W, stronger effect = lower value",1.02
same,normalized growth,"locus YDR392W, strain spt3, stronger effect = lower value",0.939
same,normalized growth,"locus YDR502C, strain sam2, stronger effect = lower value",1.03
same,normalized growth,"locus YEL003W, strain gim4, stronger effect = lower value",0.972
same,normalized growth,"locus YEL037C, strain rad23, stronger effect = lower value",0.967
same,normalized growth,"locus YEL061C, strain CIN8 (second series), stronger effect = lower value",0.972
same,normalized growth,"locus YEL061C, strain CIN8, stronger effect = lower value",1.01
same,normalized growth,"locus YER002W, strain NOP16, stronger effect = lower value",1.03
same,normalized growth,"locus YER015W, strain faa2, stronger effect = lower value",0.978
same,normalized growth,"locus YER016W, strain bim1, stronger effect = lower value",0.97
same,normalized growth,"locus YER110C, stronger effect = lower value",1.01
same,normalized growth,"locus YER111C, strain swi4, stronger effect = lower value",0.953
same,normalized growth,"locus YER155C, strain BEM2 (second series), stronger effect = lower value",0.917
same,normalized growth,"locus YER155C, strain BEM2, stronger effect = lower value",1
same,normalized growth,"locus YER167W, strain BCK2, stronger effect = lower value",1
same,normalized growth,"locus YFR010W, strain ubp6, stronger effect = lower value",0.958
same,normalized growth,"locus YGL078C, strain dbp3, stronger effect = lower value",1.01
same,normalized growth,"locus YGL086W, strain mad1, stronger effect = lower value",1.01
same,normalized growth,"locus YGL167C, strain pmr1, stronger effect = lower value",0.971
same,normalized growth,"locus YGL173C, strain kem1, stronger effect = lower value",0.968
same,normalized growth,"locus YGL227W, strain vid30, stronger effect = lower value",0.966
same,normalized growth,"locus YGL240W, strain doc1, stronger effect = lower value",1.01
same,normalized growth,"locus YGL248W, strain PDE1, stronger effect = lower value",1.01
same,normalized growth,"locus YGL253W, strain hxk2, stronger effect = lower value",0.981
same,normalized growth,"locus YGR078C, strain PAC10, stronger effect = lower value",1.03 and 0.991
same,normalized growth,"locus YGR135W, strain pre9, stronger effect = lower value",1.02
same,normalized growth,"locus YGR229C, strain SMI1, stronger effect = lower value",1.03 and 0.97
same,normalized growth,"locus YGR252W, strain gcn5, stronger effect = lower value",1.14
same,normalized growth,"locus YHR013C, strain ard1, stronger effect = lower value",0.885
same,normalized growth,"locus YHR027C, strain rpn1, stronger effect = lower value",0.978
same,normalized growth,"locus YHR030C, strain SLT2, stronger effect = lower value",1.01 and 0.966
same,normalized growth,"locus YHR079C, strain IRE1 (second series), stronger effect = lower value",1.03
same,normalized growth,"locus YHR079C, strain IRE1, stronger effect = lower value",0.974
same,normalized growth,"locus YHR094C, strain hxt1, stronger effect = lower value",1.01
same,normalized growth,"locus YHR129C, strain ARP1, stronger effect = lower value",1.01
same,normalized growth,"locus YHR142W, strain chs7, stronger effect = lower value",0.961
same,normalized growth,"locus YHR200W, strain rpn10, stronger effect = lower value",1.02
same,normalized growth,"locus YIL066C, strain RNR3, stronger effect = lower value",1.02
same,normalized growth,"locus YIL073C, strain SPO22, stronger effect = lower value",1.09
same,normalized growth,"locus YIL125W, strain kgd1, stronger effect = lower value",1.01
same,normalized growth,"locus YIR030C, strain dcg1, stronger effect = lower value",1.02
same,normalized growth,"locus YJL092W, strain hpr5, stronger effect = lower value",0.991
same,normalized growth,"locus YJL095W, strain BCK1 (second series), stronger effect = lower value",0.965
same,normalized growth,"locus YJL095W, strain BCK1, stronger effect = lower value",1.01 and 0.961
same,normalized growth,"locus YJL115W, strain asf1, stronger effect = lower value",0.961
same,normalized growth,"locus YJL129C, strain trk1, stronger effect = lower value",0.978
same,normalized growth,"locus YJL134W, strain LCB3, stronger effect = lower value",1.01
same,normalized growth,"locus YJL154C, strain vps35, stronger effect = lower value",0.973
same,normalized growth,"locus YJL164C, strain tpk1, stronger effect = lower value",0.978
same,normalized growth,"locus YJL166W, strain qcr8, stronger effect = lower value",0.989
same,normalized growth,"locus YJL168C, strain set2, stronger effect = lower value",1.01
same,normalized growth,"locus YJL187C, strain SWE1 (second series), stronger effect = lower value",1.02
same,normalized growth,"locus YJR043C, strain POL32, stronger effect = lower value",1.02
same,normalized growth,"locus YJR066W, strain TOR1, stronger effect = lower value",0.923
